Compound activity from PubChem.
Only a selection was taken, and hits are over-represented in it overall.
PKM2 inh – PKM2 (human) enzyme inhibition; purified PKM2, ATP generation, Kinase-Glo luminescence; hit rate 0.058% among 260,000; Potency, µM (top dose mostly 57.5 µM), for inactives: at the top dose activity change, negative = inhibition, hits mostly inhibitors; also: potency is read from the fitted curve at half-maximal effect; nearly all actives have a fitted effect of over 60% in size
Target sequence (P14618 whole entry, looked up): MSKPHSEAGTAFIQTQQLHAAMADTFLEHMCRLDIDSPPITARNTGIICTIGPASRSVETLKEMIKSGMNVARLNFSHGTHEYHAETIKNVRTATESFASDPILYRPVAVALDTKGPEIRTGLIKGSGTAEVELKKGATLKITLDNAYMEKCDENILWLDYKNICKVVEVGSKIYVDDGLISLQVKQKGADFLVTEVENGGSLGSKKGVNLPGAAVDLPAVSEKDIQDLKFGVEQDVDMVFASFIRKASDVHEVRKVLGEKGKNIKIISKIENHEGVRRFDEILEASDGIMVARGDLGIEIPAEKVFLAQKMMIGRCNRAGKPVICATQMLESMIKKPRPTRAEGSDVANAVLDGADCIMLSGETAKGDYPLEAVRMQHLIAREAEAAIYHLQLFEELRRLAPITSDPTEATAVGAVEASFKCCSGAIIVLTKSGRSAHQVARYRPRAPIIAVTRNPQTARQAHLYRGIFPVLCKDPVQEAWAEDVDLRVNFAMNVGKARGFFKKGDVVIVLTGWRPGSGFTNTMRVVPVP
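Enzyme run at intermediate activity with final 0.1 mM ADP, 0.5 mM PEP (50 mM imidazole pH7.2, 50 mM KCl, 7 mM MgCl2), incubated 1 h at r.t. ATP formed read by Kinase-Glo luminescence, normalized to no-enzyme (full inhibition) and uninhibited wells.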
PKM2 inh dose – dose-dependently blocks human pyruvate kinase M2 activity; shares compounds with PKM2 inh; purified hPK-M2, Kinase-Glo ATP luminescence, 1 h; hit rate 50% among 55; Potency, µM (doses to about 57.5 µM), for the others: at the top dose activity change, negative = inhibition, most hits filed as inhibitors
PKM2 FLuc cs – firefly luciferase inhibition counter-screen. shares compounds with PKM2 inh. Kinase-Glo firefly luciferase, luminescence, 8 min. Potency, µM (doses to about 57.5 µM), inactives show top-dose activity, negative = inhibition, usual class: inhibitors. hit rate 30% among 55. AID 2265
PKM2 LDH couple – blocks human pyruvate kinase M2 in LDH-coupled assay | purified hPK-M2, LDH-coupled NADH fluorescence kinetic | 55 tested, under 10 active | AID 2267 | Potency, µM (titrated, usually from 57.5 µM), inactives show top-dose activity change, negative = inhibition, hits mostly inhibitors | shares compounds with PKM2 inh
An asterisk follows results filed as active; ? = inconclusive; . = no result given. Calls follow the shape of the dose curve; as a rule, active = well fitted curve in the direction sought with a large enough effect; inconclusive = small, poorly fitted or top-dose-only effect, or another doubt; inactive = no such curve, though single readings can be large; an effect the other way counts as inactive or inconclusive.

SMILES	PKM2 inh	others
Cc1cc2c(NC(=O)Nc3ccc(C(C)(C)C)cc3)cccc2nn1	1%
Cc1nc2ccc(N=NN(C)C)cc2[nH]1	62%
O=C(NCc1cccs1)c1cc2ccccc2o1	0%
Cc1ccc(-c2nc3ccc(Cl)cn3c2Nc2ccccc2)o1	.	PKM2 inh dose=14%;PKM2 FLuc cs=2%;PKM2 LDH couple=-21%
O=C(CN1CCCCC1)Nc1ccc(Br)cc1[N+](=O)[O-]	34%
Cc1ccc(NC(=O)c2cc(-c3ccc(C)o3)nc3ccccc23)cc1	48%
O=c1[nH]cc(I)cc1I	59%
COc1ccc2[nH]c(=O)c(-c3noc(-c4ccccc4)n3)cc2c1	109%
Cc1ccc(CNC(=O)C2CC(c3cccc([N+](=O)[O-])c3)=NO2)o1 (stereo not given)	58%
COC(=O)Cc1ccc(NC(=S)Nc2ccccn2)cc1	37%
N#CC1=C(N)N(c2ccc(Br)cc2)C2=C(C(=O)CCC2)C1c1cccnc1 (stereo not given)	37%
O=c1c2cc(Cl)ccc2[nH]c(=S)n1Cc1cccs1	28%
CC(C)CN(C(=O)CSc1nnnn1-c1ccccc1)c1c(N)n(CC(C)C)c(=O)[nH]c1=O	37%
CCNc1nc(NC(C)C)nc(Oc2ccc(/C=N/O)cc2)n1	42%
Cc1occc1C(=O)N/N=C/c1ccc2c(c1)OCO2	5.6µM*	PKM2 inh dose=13µM*;PKM2 FLuc cs=2.6µM*;PKM2 LDH couple=0%
Cc1ccccc1OCc1nnc2c3cnn(C)c3ncn12	89%
CC(=O)N1N=C(c2ccc(C)o2)CC1c1cccc(F)c1 (stereo not given)	34%
O=C(Cc1cccs1)N1CCCC(c2nc3c(nnn3Cc3cccc(Cl)c3)c(=O)[nH]2)C1 (stereo not given)	154%
N/C(=N\OC(=O)c1ccccc1)c1ccccn1	4µM*	PKM2 inh dose=9.2µM*;PKM2 FLuc cs=4.1µM*;PKM2 LDH couple=-9%
CC(=O)N(c1nnc(-c2cccc(C)c2)s1)C1CCCC1	46%
COc1c(O)c(O)cc2c1oc1c3ccccc3oc(=O)c21	39%
O=c1c(Cc2ccc(Cl)cc2)c(O)ccn1Cc1ccncc1	107%
O=C(N/N=C/c1ccc(-c2ccc(Cl)c(C(=O)O)c2)o1)c1cc2c(ccc3ccccc32)o1	44%
CC(=O)Oc1ccc(N(C(C)=O)S(=O)(=O)c2cccs2)c2ccccc12	35%
COc1cccc(CNC(=O)CCC2CCCN(C(=O)c3ccc(OC)o3)C2)c1 (stereo not given)	62%
SMILES	PKM2 inh	others
Cc1cccc(/C(N)=N/OC(=O)c2cccs2)c1	13µM*
Clc1ccc(Cn2ncc3c(N4CCOCC4)ncnc32)cc1	41%
COc1cc(CC2COC(c3ccc(O)c(OC)c3)C2COC(C)=O)ccc1O (stereo not given)	38%
COc1ccc(NC(=O)c2[nH]c(C)c(C(C)=O)c2C)cc1	39%
Cc1ccc(NC(=O)c2ccc(Cl)c(N3C(=O)C=CC3=O)c2)cc1	119%
CSc1nc2ccc(NS(=O)(=O)c3ccc4c(c3)OCCO4)cc2s1	61%
O=C1CCN(S(=O)(=O)c2ccccc2)CCN1CCOCc1ccc(Cl)cc1	47%
Cc1ccc(-c2cc(-c3ccc(F)cc3)c(C#N)c(N)n2)o1	48%
COC(=O)[C@@]1(Cc2ccc(OC)cc2)[C@H]2c3cc(C(=O)N(C)C)n(Cc4ccc(C)o4)c3C[C@H]2CN1C(=O)c1ccccc1	89%
COc1ccc(-c2nc(-c3ccccn3)no2)cc1	3.5µM*	PKM2 inh dose=5.8µM*;PKM2 FLuc cs=3.3µM*;PKM2 LDH couple=-12%
COc1ccccc1N/C=C/C(=C(C#N)C#N)N(C)C	0%
O=C(CCn1cnc2ccccc21)N=Nc1c(O)[nH]c2ccccc12	44%
CC(=O)C1=C(c2cccc([N+](=O)[O-])c2)N(C(C)=O)n2c(C)nnc2S1	31%
Cc1ccccc1-c1nc(-c2ccccn2)no1	8.9µM*	PKM2 inh dose=12µM*;PKM2 FLuc cs=5.2µM*;PKM2 LDH couple=-3%
COc1ccccc1-c1nc(-c2ccccn2)no1	7.9µM*
COc1cc(/C=N/NC(=O)C2c3ccccc3Oc3ccccc32)ccc1O	66%
CCOC(=O)Cn1c(=O)oc2cc(S(=O)(=O)Nc3ccc(F)cc3)ccc21	32%
COC(=O)c1c(N2C(=O)CC(Sc3ccccc3C(=O)O)C2=O)sc2c1CCCC2 (stereo not given)	71%
Cc1ccc(-c2csc(NC(=O)/C=C/c3ccco3)c2C(=O)O)cc1	39%
O=C(COc1ccc(S(=O)(=O)N2CCOCC2)cc1Cl)NCC1CCCO1 (stereo not given)	33%
Cc1ccc(Nc2c(-c3ccc(C)s3)nc3cccc(C)n23)cc1	.	PKM2 inh dose=?;PKM2 FLuc cs=0%;PKM2 LDH couple=16%
CCOc1ccc(C(=O)O/N=C(\N)c2ccccn2)cc1	7.9µM*	PKM2 inh dose=5.8µM*;PKM2 FLuc cs=6.5µM*;PKM2 LDH couple=-10%
CC(Sc1n[nH]c(N)n1)c1nc2scc(-c3cccs3)c2c(=O)[nH]1 (stereo not given)	23%
CCOC(=O)/C=C/C(=O)OCC(=O)Nc1ccc([N+](=O)[O-])cc1	47%
O=C(O)c1cc(N2CCOCC2)nc2ccccc12	31%
SMILES	PKM2 inh	others
CCN1C(=O)/C(=C/c2ccc(C)o2)N(C)C1=S	38%
Cc1ccc(CC2CC(=O)N(Cc3ccco3)C2=O)cc1 (stereo not given)	30%
COc1ccccc1C(CCN(Cc1ccccc1)C(C)=O)c1ccco1 (stereo not given)	43%
O=C(O)CCn1cc(C2CC(c3ccccc3)=NN2c2ccccc2)c(-c2ccccc2)n1 (stereo not given)	35%
NS(=O)(=O)c1ccc2c(c1)oc(=O)c1cc(S(N)(=O)=O)ccc12	160%
Cn1c(=O)oc2cc(S(=O)(=O)Nc3cccc4c3CCCC4)ccc21	34%
Cc1cc(C)c2c(N)c(-c3nc4ccccc4[nH]3)sc2n1	55%
Cc1nc(-c2ccc(S(=O)(=O)NCc3ccccn3)s2)cs1	45%
Cc1ccc(-c2nc3cccc(C)n3c2Nc2ccc(F)cc2)o1	.	PKM2 inh dose=10%;PKM2 FLuc cs=0%;PKM2 LDH couple=9.2µM*
Cn1c(/C=C/c2ccccc2)nc2ccccc21	13µM*
CC1(C)CC(=O)C(C(C2=C(O)CC(C)(C)CC2=O)c2ccc(Br)s2)C(=O)C1 (stereo not given)	44%
Cc1ccc(-c2nn(-c3ccccc3)cc2C2SCC(=O)N2Cc2ccccc2)o1 (stereo not given)	40%
Cc1cc(OCC(=O)NC(Cc2ccc(Cl)cc2)C(=O)O)c2c(C)c(C)c(=O)oc2c1 (stereo not given)	43%
CC(C)(C)C(=O)Nc1ccc(-c2csnn2)cc1	33%
CCN(CC)CCn1c(C)nc2ccccc21	0%
O=C1COc2cc(S(=O)(=O)CCC(=O)N3CCCCC3)c(Cl)cc2N1	38%
O=C(Nc1cccc(S(=O)(=O)N2CCOCC2)c1)c1cnccn1	41%
COc1ccc(OCC(O)CNS(=O)(=O)c2cccc(Cl)c2)cc1 (stereo not given)	36%
